# HIV RNase H inh-1: inhibitors of HIV-1 reverse transcriptase RNase H. P04585. RT-RNase H RNA/DNA duplex cleavage, fluorescence. inhibition, % at 10 µM. hit rate 1.9% among 65,000; in the data active means inhibition above about 50%
# HIV RNase H inh-2: confirmation of HIV-1 reverse transcriptase RNase H inhibitors; shares compounds with HIV RNase H inh-1; Recombinant RT RNase H, fluorescent RNA/DNA duplex cleavage; inhibition, % at 10 µM; hit rate 39% among 1,000; AID 651; in the data active means inhibition above about 48%
# Starred values were filed as active, the others as inactive; ? = inconclusive. This excerpt belongs to a sample that is enriched for hits.
SMILES,HIV RNase H inh-1,others
O=S(=O)(c1ccc(Cl)c(C(F)(F)F)c1)N1CCN(CC(O)COCC2CCCO2)CC1 (stereo not given),-1,
COc1ccc[nH]c1=O,3,
O=C(Cn1cc(C(F)(F)F)ccc1=O)N1CCN(S(=O)(=O)c2ccccc2)CC1,1,
N#CC1=C(N)SC(N)=C(C#N)C1c1ccc(C(F)(F)F)cc1,61*,HIV RNase H inh-2=15
Cc1cccc(-n2nc3c(c2NC(=O)c2ccc(Br)o2)CSC3)c1,38,
O=C(Nc1nc(-c2ccncc2)cs1)c1ccco1,59*,HIV RNase H inh-2=56*
Oc1ccc(C=Nc2ccc3ncccc3c2)c(O)c1,53*,HIV RNase H inh-2=43
COc1cccc(C2c3c(oc4ccc(Cl)cc4c3=O)C(=O)N2c2cc(C)on2)c1OC (stereo not given),50*,HIV RNase H inh-2=42
Cc1ccc(CNC(=O)CSc2ncccn2)cc1,-14,
CSc1ncccc1C(=O)OCC(=O)Nc1cc(C(F)(F)F)ccc1N1CCOCC1,1,
CCN(CC)c1ccc(C=Nc2ccc(C#N)cc2)c(O)c1,-17,
COc1ccc(N2CCCn3c2nc2c3c(=O)n(CCc3ccccc3)c(=O)n2C)cc1,-21,
CC1c2nc3ccccc3n2C(CC(=O)NCc2ccccn2)C(=O)N1Cc1ccccc1 (stereo not given),-4,
Cc1cc(Oc2ccccc2)nc(OCC#N)n1,0,
Cc1onc(-c2ccccc2)c1C(=O)NC(C)C1CCCO1 (stereo not given),-3,
CCc1c(C)nc2ncnn2c1N1CCC(C(=O)Nc2cccc(C(C)=O)c2)CC1,10,
O=C(Nc1cccnc1)c1cnc2ccccc2n1,-10,
Cc1cc(C)c(NC2=NCC(=O)N2C2CCCCC2)c(C)c1,-57,
CN(Cc1ccccc1)Cc1nc2c([nH]1)c(=O)n(C)c(=O)n2C,-2,
Cc1ccc(CCNC(=O)C2CCN(C(=O)N(C)C)CC2)cc1,-2,
Cc1cc(N2CCC(N(C)C3CCCC3)CC2)nc2cc(O)ccc12,-2,
CCn1c(CCC(=O)Nc2nc3c(s2)CCCC3)nc2cc(S(=O)(=O)N(C)C)ccc21,3,
COC(=O)C1(S(=O)(=O)c2ccc(C)cc2)CCOCC1,-5,
CC(=O)NC(=O)Nc1sc(=S)n(C)c1C,17,
Cc1ccc(-n2nnnc2SCC(N)=O)c(C)c1,-44,
SMILES,HIV RNase H inh-1,others
CNc1sc(C(=O)c2cccs2)c(N)c1-c1nc2ccccc2s1,75*,HIV RNase H inh-2=38
CCOC(=O)c1c(C)n(C)c2ccc(OC(=O)c3ccoc3)cc12,2,
Cc1ccc(C2NC(=O)c3c(sc4c3CCN(C)C4)N2)s1 (stereo not given),-8,
C(=N\n1cnnc1)/c1ccc2ncccc2c1,-14,
CCn1c(COc2ccccc2)nnc1SCC(=O)NC1CCCCC1,63*,HIV RNase H inh-2=26
Cc1ccc(-c2[nH]nc3c2C(c2ccc(OC(=O)N4CCOCC4)cc2)C(C#N)=C(N)O3)cc1 (stereo not given),-15,
Cc1cc(Nc2ccc(Br)c(C)c2)n2nc(C)nc2n1,-9,
COCCn1c(SCC(=O)Nc2ccccc2)nc2c1c(=O)[nH]c(=O)n2C,-11,
COc1ccccc1N1C(=O)CC(Sc2nc(C)cc(C)n2)C1=O (stereo not given),32,
Cc1occc1-c1nnc(SCC(=O)c2cc3ccccc3oc2=O)o1,18,
CCOC(=O)N1CCC(n2c(SCC(=O)NCc3ccco3)nc3ccsc3c2=O)CC1,-4,
Cc1nc(NC2=NCN(CCc3ccccc3)CN2)nc2c(C)cccc12,-1,
O=c1c2ccccc2sn1-c1cc(S(=O)(=O)N2CCOCC2)ccc1N1CCOCC1,95*,HIV RNase H inh-2=61*
COc1cc(-c2nn3c(C4CCCCC4)nnc3s2)cc(OC)c1OC,75*,HIV RNase H inh-2=29
O=C(Nc1ccc(N2CCCC2)c(Cl)c1)c1ccco1,-1,
c1ccc(-c2csc(N3CCCCCC3)n2)cc1,-8,
Cc1ccc(-n2c(SCC(=O)Nc3ccc4c(c3)OCO4)nnc2-c2cccs2)cc1,65*,HIV RNase H inh-2=29
O=C(CCN1CCCCC1)NCC1OCCc2ccccc21 (stereo not given),1,
O=C(c1ccc(CNS(=O)(=O)c2ccccc2)cc1)N1CCC2(CC1)OCCO2,8,
CCOc1ccc2ccccc2c1C(=O)Nc1cc(=O)n(C)c(=O)n1C,1,
Cc1nn(-c2ccccc2)c2[nH]c(=O)c(CNc3ccc4c(c3)OCCO4)cc12,80*,HIV RNase H inh-2=11
O=c1cc(NCc2ccco2)c2ccccc2o1,-1,
O=C(c1ccc(Br)o1)N(Cc1ccccc1)c1ccccn1,-47,
Cc1cc(=O)oc(C)c1C(=O)N[C@@H]1CCCCNC1=O,-4,
O=c1c2ccccc2nc2sc3ccccc3n12,-24,
SMILES,HIV RNase H inh-1,others
C=CCn1c(SCC(=O)Nc2ccc3c(c2)OCO3)nc2ccccc2c1=O,-6,
COc1ccc(C2C(C(C)=O)=C(C)N=c3s/c(=C\c4cc(C)n(C)c4C)c(=O)n32)c(OC)c1 (stereo not given),32,
O=c1/c(=C/c2cccc3ccccc23)sc2ncnn12,96*,HIV RNase H inh-2=0
NCC[C@H](O)C(=O)N[C@@H]1C[C@H](N)[C@@H](O[C@H]2O[C@H](CN)[C@@H](O)[C@H](O)[C@H]2O)[C@H](O)[C@H]1O[C@H]1O[C@H](CO)[C@@H](O)[C@H](N)[C@H]1O,7,
CCN1C(=C2C(=O)c3ccccc3C2=O)C=Cc2ccccc21,-10,
CSc1ccc(C2Nc3ccccc3-c3cc(C)nn32)cc1 (stereo not given),71*,HIV RNase H inh-2=-6
Cc1[nH]c2ccc(-c3nnc(SCC(=O)c4ccc(F)cc4)o3)cc2c1C,79*,HIV RNase H inh-2=?
CCCCN(C)C(=O)c1coc(=O)c2ccccc12,-6,
CCC(=O)N1CCc2cc(S(=O)(=O)N3CCN(c4ccccn4)CC3)ccc21,-9,
Fc1ccc(CSc2nc3ncccc3[nH]2)cc1,61*,HIV RNase H inh-2=13
Nc1nnnn1CC(=O)OCc1cccc(Br)c1,-14,
Cc1cccc2sc(NC(=O)C3CCCO3)nc12 (stereo not given),-15,
COC(=O)C(CC(=O)c1ccc(Br)cc1)n1ccnc1 (stereo not given),79*,HIV RNase H inh-2=36
O=C(NC1CCCC1)C1CCCN1C(=O)Nc1ccc(Cl)cc1 (stereo not given),-12,
Cc1cc(C)c(C#N)c(N2CCSCC2)n1,-33,
O=c1c(N2CCCCC2)coc2ccccc12,-8,
O=C(NCc1ccccn1)c1coc(=O)c(Br)c1,5,
CCN1C(=O)N(C)C(N(O)C(=O)NC)C1(C)C (stereo not given),-10,
CC(=O)c1cc(-c2ccccc2)n(CC(=O)N2CCC(N3CCCCC3)CC2)c1C,-10,

# Compound activity from PubChem BioAssay.
